Reference: the supplement of paper PMC10849652
Targets with a hit are over-represented here; the source holds about 7,900 in all. About 0.6% of all pairs of compound and target were hits.

What was measured:
Assay in all cases: log2 fold change, soluble protein after heating vs DMSO (PISA); higher = thermal stabilisation; K562 cells, 10 uM, 30 min; active = over 0.2 and 3.5 SD of the protein, either way, in both replicates (recomputed)
[1] = compound: C#Cc1cccc(Nc2ncnc3cc(OCCOC)c(OCCOC)cc23)c1 [erlotinib]
How it was run: (§1)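 Soluble protein was defined as the supernatant after 21,000xg for 90 min. It came from K562 cells at 2×10^6 cells/mL given 10 μM compound for 30 min, heated in aliquots for 3 min across 48°C-58°C, pooled, and extracted in PBS with 0.5% NP-40 at 4°C, and was quantified by TMTpro 16plex LC-MS/MS with equalised channel sums. Thermal stability against control samples, from duplicates, is reported as log2 fold change.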

[2] = compound: C/C(=N\NC(=O)C1=CC(=CC=C1)S(=O)(=O)N2CCOCC2)/C3=C(C=CC(=C3)Cl)O
How it was run: as §1

[3] = compound: C1=CC(=C(C=C1Cl)C2=NC3=NC=CN=C3C(=N2)NC4=CC=NC=C4)F
How it was run: as §1

[4] = compound: C1=CC(=CC=C1C2=NC3=C(N2)C=C(C=C3)C(=O)N)OC4=CC=C(C=C4)Cl
How it was run: as §1

[5] = compound: C1=CC2=C(C=CC(=C2)/C=C\3/C(=O)NC(=NCC4=CC=CS4)S3)N=C1
How it was run: as §1

[6] = compound: C1=CC2=NC=CN=C2C=C1/C=C/3\C(=O)NC(=O)S3
How it was run: as §1

[7] = compound: C1=CC=C(C=C1)C2=NC(=C(N2)C3=CC=NC=C3)C4=CC(=C(C=C4)Cl)O
How it was run: as §1

[8] = compound: C1=CC=C2C(=C1)C3=NNC4=CC=CC(=C43)C2=O
How it was run: as §1

[9] = compound: C1CCN(C1)C(=O)NC2=CC=CC(=C2)NC3=NC=C(C(=N3)NCCC4=CN=CN4)Br
How it was run: as §1

[10] = compound: C1CN(CCC1(CC2=CC=C(C=C2)Cl)N)C3=NC=NC4=C3C=CN4
How it was run: as §1

[11] = compound: C1COCCN1CCN2C3=CC=CC=C3N=C2NC(=O)C4=CC(=CC=C4)[N+](=O)[O-] [IRAK-1-4 Inhibitor I]
How it was run: as §1

[12] = compound: C=CC(=O)N1CCC[C@@H](n2nc(-c3ccc(Oc4ccccc4)cc3)c3c(N)ncnc32)C1 [ibrutinib]
How it was run: as §1

[13] = compound: CC(=O)c1cnc2ccc(-c3cc(Cl)c(O)c(Cl)c3)nc2c1N[C@H]1CC[C@H](CN(C)C)CC1
How it was run: as §1

[14] = compound: CC(C)(C)Cn1c(N)nc2ccc(-c3[nH]c(C(C)(C)C)nc3-c3ccc(F)cc3)nc21 [ralimetinib]
How it was run: as §1

[15] = compound: CC(C)(O)CC(=O)NCCn1ccc2ncnc(Nc3ccc(Oc4cccc(C(F)(F)F)c4)c(Cl)c3)c21
How it was run: as §1

[16] = compound: CC(C)C1=C2N=C(C=C(N2N=C1)NCC3=CC=CC=C3)NCCCCCCN
How it was run: as §1

[17] = compound: CC(C)C[C@@H](C=O)NC(=O)[C@H](CC(C)C)NC(=O)[C@H](CC(C)C)NC(=O)OCc1ccccc1
How it was run: as §1

[18] = compound: CC(C)N(C[C@H]1O[C@@H](n2cnc3c(N)ncnc32)[C@H](O)[C@@H]1O)[C@H]1C[C@@H](CCc2nc3cc(C(C)(C)C)ccc3[nH]2)C1 [pinometostat]
How it was run: as §1

[19] = compound: CC1=C(C(CC(=O)N1)C2=CC=C(C=C2)C(F)(F)F)C(=O)NC3=C(C=C4C(=C3)C=NN4)F
How it was run: as §1

[20] = compound: CC1=C(C2=C(C=C1)C(=O)C3=CC=CC=C3N2CCCN)C
How it was run: as §1

Measured: log2 fold change

SEC23IP (UniProt Q9Y6Y8)
UniProt Q9Y6Y8, sequence (Q9Y6Y8 whole entry, looked up): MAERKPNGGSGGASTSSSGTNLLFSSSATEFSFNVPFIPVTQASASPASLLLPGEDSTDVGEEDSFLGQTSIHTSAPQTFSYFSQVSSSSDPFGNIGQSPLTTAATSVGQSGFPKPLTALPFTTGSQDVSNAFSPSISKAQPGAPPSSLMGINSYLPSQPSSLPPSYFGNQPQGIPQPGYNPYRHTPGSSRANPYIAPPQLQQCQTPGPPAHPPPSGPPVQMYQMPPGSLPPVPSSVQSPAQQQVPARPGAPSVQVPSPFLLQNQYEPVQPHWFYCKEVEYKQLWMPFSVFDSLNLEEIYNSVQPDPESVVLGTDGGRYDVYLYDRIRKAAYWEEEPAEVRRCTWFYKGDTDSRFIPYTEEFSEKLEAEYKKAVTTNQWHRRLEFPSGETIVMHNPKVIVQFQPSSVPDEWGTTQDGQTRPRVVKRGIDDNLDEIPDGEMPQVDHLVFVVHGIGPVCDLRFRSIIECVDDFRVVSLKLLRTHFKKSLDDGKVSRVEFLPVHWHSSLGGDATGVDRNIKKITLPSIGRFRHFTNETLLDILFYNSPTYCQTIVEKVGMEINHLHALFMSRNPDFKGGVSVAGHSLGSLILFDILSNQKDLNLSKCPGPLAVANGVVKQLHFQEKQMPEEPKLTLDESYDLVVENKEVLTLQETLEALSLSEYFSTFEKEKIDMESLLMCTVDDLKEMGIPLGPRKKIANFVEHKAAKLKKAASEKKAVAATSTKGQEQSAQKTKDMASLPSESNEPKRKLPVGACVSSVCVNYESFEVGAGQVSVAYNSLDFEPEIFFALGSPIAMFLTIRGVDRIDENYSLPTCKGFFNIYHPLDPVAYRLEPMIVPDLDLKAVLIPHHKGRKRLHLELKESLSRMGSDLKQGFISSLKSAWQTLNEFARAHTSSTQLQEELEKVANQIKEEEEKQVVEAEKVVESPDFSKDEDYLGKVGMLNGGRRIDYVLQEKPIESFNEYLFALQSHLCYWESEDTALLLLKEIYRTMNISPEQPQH
active: [16] -0.252
inactive: [1] 0.03 | [2] 0.022 | [3] -0.013 | [4] -0.037 | [5] 0.028 | [6] 0.229 | [7] -0.023 | [8] -0.027 | [9] -0.008 | [10] -0.061 | [11] -0.007 | [12] -0.023 | [13] -0.048 | [14] -0.004 | [15] -0.119 | [17] 0.006 | [18] 0.032 | [19] 0.059 | [20] -0.011

REL (UniProt Q04864)
inactive: [1] 0.076 | [2] -0.013 | [3] -0.007 | [4] 0.003 | [5] 0.024 | [6] -0.037 | [7] -0.029 | [8] -0.013 | [9] -0.082 | [10] 0.01 | [11] -0.046 | [12] -0.095 | [13] -0.017 | [14] 0.037 | [15] -0.093 | [16] -0.074 | [17] 0.062 | [18] 0.089 | [19] -0.039 | [20] 0.005

RNPEP (UniProt Q9H4A4)
inactive: [1] 0.053 | [2] 0.053 | [3] 0.053 | [4] 0.007 | [5] 0.009 | [6] 0.019 | [7] 0.036 | [8] -0.008 | [9] -0.004 | [10] -0.016 | [11] -0.004 | [12] -0.018 | [13] 0.02 | [14] 0.011 | [15] -0.055 | [16] -0.182 | [17] -0.021 | [18] 0.018 | [19] 0.004 | [20] 0.137

RBM48 isoform 2 (UniProt Q5RL73)
UniProt Q5RL73, sequence (Q5RL73 whole entry, looked up): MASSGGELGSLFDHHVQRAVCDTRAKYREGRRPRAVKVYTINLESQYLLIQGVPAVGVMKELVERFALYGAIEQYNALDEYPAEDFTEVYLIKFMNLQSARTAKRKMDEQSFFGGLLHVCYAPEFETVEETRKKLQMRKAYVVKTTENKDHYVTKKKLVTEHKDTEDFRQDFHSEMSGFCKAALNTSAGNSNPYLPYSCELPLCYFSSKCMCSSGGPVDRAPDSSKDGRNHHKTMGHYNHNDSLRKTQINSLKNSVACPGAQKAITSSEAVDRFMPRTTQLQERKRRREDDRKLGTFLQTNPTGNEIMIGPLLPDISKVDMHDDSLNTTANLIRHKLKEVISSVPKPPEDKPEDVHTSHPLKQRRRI
inactive: [1] -0.048 | [2] 0.017 | [3] -0.065 | [4] -0.026 | [5] 0.053 | [6] 0.055 | [7] -0.144 | [8] 0.042 | [9] 0.118 | [10] -0.115 | [11] 0.15 | [12] 0.051 | [13] -0.018 | [14] 0.004 | [15] 0.004 | [16] 0.156 | [17] -0.301 | [18] 0.068 | [19] -0.099 | [20] -0.151

SEC16A isoform 5 (UniProt O15027)
inactive: [1] 0.126 | [2] -0.143 | [3] -0.064 | [4] 0.015 | [5] 0.153 | [6] -0.018 | [7] 0.044 | [8] 0.069 | [9] 0.06 | [10] 0.017 | [11] -0.136 | [12] -0.062 | [13] -0.069 | [14] 0.172 | [15] -0.177 | [17] 0.046 | [18] 0.097 | [19] -0.027 | [20] 0.025
active: [16] -0.282

RRP12 (UniProt Q5JTH9)
UniProt Q5JTH9, sequence (Q5JTH9 whole entry, looked up): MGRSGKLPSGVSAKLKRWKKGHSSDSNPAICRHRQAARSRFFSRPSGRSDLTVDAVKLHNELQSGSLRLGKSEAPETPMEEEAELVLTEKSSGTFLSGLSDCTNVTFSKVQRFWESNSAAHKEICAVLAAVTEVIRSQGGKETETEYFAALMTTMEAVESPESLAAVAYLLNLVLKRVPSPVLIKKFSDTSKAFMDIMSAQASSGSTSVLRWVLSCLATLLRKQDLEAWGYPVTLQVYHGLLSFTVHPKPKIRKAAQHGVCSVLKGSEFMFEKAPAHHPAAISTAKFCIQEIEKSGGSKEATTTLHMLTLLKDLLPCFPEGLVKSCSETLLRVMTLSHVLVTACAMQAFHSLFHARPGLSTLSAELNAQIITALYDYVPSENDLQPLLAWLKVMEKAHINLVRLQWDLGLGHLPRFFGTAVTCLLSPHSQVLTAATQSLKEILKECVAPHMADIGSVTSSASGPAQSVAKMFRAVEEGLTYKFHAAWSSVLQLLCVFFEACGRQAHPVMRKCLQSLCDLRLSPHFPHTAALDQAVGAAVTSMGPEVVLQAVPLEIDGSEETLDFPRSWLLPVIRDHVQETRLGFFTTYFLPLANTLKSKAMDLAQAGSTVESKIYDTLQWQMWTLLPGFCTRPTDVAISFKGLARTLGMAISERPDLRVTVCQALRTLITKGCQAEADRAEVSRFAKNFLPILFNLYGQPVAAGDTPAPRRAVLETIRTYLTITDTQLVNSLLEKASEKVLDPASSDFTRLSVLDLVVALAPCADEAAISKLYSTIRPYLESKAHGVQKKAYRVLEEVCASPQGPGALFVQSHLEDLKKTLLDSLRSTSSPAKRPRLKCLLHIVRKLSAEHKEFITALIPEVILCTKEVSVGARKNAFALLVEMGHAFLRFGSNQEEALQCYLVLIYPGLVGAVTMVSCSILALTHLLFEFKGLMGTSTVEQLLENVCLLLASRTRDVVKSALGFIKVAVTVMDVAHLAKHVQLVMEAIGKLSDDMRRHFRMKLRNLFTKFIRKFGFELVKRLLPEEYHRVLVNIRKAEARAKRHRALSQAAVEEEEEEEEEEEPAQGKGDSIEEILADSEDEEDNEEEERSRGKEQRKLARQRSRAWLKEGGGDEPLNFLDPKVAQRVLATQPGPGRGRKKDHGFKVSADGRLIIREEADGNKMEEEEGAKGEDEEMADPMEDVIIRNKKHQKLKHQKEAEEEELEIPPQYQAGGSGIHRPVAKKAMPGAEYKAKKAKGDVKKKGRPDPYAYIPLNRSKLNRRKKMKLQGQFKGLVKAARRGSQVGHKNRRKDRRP
inactive: [1] 0.074 | [2] -0.3 | [3] -0.172 | [4] 0.028 | [5] -0.04 | [6] 0.038 | [7] 0.166 | [8] 0.205 | [9] 0.079 | [10] 0.054 | [11] -0.018 | [12] -0.1 | [13] 0.201 | [14] 0.331 | [15] 0.006 | [16] 0.272 | [17] 0.243 | [18] 0.315 | [19] -0.051 | [20] -0.107

SDHAF2 (UniProt Q9NX18)
UniProt Q9NX18, sequence (Q9NX18 whole entry, looked up): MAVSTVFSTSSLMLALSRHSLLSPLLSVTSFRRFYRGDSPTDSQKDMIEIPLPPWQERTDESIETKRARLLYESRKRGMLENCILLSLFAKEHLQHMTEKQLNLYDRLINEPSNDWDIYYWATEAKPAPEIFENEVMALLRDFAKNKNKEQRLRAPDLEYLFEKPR
inactive: [1] -0.021 | [3] 0.083 | [4] 0.018 | [5] -0.102 | [6] 0.051 | [7] -0.035 | [8] 0.114 | [9] 0.068 | [10] -0.091 | [11] 0.013 | [12] -0.004 | [13] 0.124 | [14] -0.044 | [15] -0.011 | [16] -0.042 | [17] 0.084 | [18] -0.014 | [19] 0.015 | [20] -0.01
active: [2] 0.304

SELENOH (UniProt Q8IZQ5)
UniProt Q8IZQ5, sequence (Q8IZQ5 whole entry, looked up): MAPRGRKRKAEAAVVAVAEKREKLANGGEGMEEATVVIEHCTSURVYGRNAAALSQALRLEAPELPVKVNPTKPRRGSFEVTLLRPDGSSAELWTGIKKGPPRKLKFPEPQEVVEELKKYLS
inactive: [1] 0.032 | [2] 0.013 | [3] -0.013 | [4] -0.003 | [6] -0.002 | [7] 0.034 | [8] 0.003 | [9] -0.052 | [10] 0.032 | [11] -0.018 | [12] -0.039 | [13] 0.13 | [14] 0.086 | [15] -0.017 | [16] 0.059 | [17] -0.012 | [18] -0.012 | [19] -0.052 | [20] 0.057
active: [5] -0.297

RPS25 (UniProt P62851)
inactive: [1] -0.083 | [2] -0.071 | [3] -0.276 | [4] 0.077 | [5] -0.075 | [6] -0.091 | [7] -0.067 | [8] 0.033 | [9] 0.061 | [10] -0.141 | [11] -0.08 | [12] 0.01 | [13] 0.069 | [14] 0.073 | [15] 0.033 | [16] -0.028 | [17] 0.054 | [18] 0.184 | [19] 0.006
active: [20] -0.533

RCOR1 (UniProt Q9UKL0)
UniProt Q9UKL0, sequence (Q9UKL0 whole entry, looked up): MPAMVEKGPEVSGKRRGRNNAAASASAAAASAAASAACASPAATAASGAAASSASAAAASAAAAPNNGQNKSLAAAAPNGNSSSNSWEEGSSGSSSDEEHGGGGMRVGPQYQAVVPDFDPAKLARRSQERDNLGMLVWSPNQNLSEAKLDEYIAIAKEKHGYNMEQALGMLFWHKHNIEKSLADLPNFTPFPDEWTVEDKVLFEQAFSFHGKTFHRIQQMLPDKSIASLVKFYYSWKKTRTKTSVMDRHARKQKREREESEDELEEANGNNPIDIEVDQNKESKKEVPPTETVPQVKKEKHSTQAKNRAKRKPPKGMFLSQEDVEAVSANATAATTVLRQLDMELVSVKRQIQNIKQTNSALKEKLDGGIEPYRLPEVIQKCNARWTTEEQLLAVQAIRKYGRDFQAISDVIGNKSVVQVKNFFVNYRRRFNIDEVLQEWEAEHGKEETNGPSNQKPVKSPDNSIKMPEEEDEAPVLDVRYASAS
inactive: [1] 0.033 | [2] 0.069 | [3] -0.043 | [4] -0.056 | [5] 0.134 | [6] -0.013 | [7] 0.076 | [8] -0.011 | [9] -0.006 | [10] -0.043 | [11] -0.037 | [12] -0.036 | [13] -0.14 | [14] 0.002 | [15] -0.08 | [16] 0.002 | [17] -0.034 | [18] 0.026 | [19] 0.025 | [20] 0.021

RBM22 (UniProt Q9NW64)
UniProt Q9NW64, sequence (Q9NW64 whole entry, looked up): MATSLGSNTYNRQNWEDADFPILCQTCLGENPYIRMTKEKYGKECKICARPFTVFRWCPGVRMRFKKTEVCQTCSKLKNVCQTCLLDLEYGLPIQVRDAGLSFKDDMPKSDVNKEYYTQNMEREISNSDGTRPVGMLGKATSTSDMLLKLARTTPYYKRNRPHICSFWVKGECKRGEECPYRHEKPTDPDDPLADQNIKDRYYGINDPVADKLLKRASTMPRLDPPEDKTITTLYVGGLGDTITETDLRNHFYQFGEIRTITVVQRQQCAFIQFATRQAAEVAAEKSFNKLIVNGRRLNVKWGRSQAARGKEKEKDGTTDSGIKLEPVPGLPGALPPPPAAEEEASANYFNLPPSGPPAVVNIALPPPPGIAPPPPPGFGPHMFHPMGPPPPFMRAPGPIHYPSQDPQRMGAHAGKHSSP
inactive: [1] -0.013 | [2] -0.037 | [3] -0.061 | [4] -0.009 | [5] -0.117 | [6] 0.038 | [7] -0.084 | [8] -0.051 | [9] 0 | [10] 0.121 | [11] 0.014 | [12] -0.032 | [13] 0.029 | [14] 0.048 | [15] 0.071 | [16] 0.068 | [17] 0.104 | [18] 0.015 | [19] 0.041 | [20] 0.124

RAB5IF isoform 5 (UniProt Q9BUV8)
UniProt Q9BUV8, sequence (Q9BUV8 whole entry, looked up): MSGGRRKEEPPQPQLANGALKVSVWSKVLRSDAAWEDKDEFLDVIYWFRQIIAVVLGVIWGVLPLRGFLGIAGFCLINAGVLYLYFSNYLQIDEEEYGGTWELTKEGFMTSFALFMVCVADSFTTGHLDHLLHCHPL
active: [7] 0.373
inactive: [1] 0.071 | [2] 0.093 | [3] 0.098 | [4] 0.055 | [5] -0.061 | [6] 0.112 | [8] 0.036 | [9] 0.027 | [10] 0.267 | [11] -0.082 | [12] 0.031 | [13] 0.048 | [14] 0.3 | [15] 0.021 | [16] -0.187 | [17] -0.143 | [18] -0.105 | [19] -0.12 | [20] -0.036

SHCBP1 (UniProt Q8NEM2)
UniProt Q8NEM2, sequence (Q8NEM2 whole entry, looked up): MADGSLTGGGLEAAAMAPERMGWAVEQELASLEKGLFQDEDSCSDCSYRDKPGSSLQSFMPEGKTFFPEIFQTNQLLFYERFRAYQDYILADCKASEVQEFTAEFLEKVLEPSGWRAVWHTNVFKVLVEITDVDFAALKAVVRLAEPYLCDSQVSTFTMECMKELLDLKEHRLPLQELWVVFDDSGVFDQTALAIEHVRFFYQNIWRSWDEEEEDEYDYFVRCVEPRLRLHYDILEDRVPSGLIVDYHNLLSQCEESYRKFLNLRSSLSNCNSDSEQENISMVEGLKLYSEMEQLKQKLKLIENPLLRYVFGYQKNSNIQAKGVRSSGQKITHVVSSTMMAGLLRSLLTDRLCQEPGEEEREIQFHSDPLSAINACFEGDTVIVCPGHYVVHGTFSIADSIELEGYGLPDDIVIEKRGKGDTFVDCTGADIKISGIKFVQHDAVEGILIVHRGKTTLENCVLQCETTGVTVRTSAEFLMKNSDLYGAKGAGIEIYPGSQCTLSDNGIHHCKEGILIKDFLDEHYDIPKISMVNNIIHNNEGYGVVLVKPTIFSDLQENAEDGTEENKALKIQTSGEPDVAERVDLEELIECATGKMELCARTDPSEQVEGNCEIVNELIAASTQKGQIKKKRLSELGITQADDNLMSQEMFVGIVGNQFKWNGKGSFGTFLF
inactive: [1] -0.013 | [2] -0.029 | [3] -0.027 | [4] 0.018 | [5] 0.137 | [6] 0.028 | [7] -0.104 | [8] 0.054 | [9] 0.127 | [10] -0.128 | [11] -0.11 | [12] -0.072 | [13] -0.013 | [14] 0.025 | [15] -0.121 | [17] 0.012 | [18] 0.066 | [19] 0.074 | [20] 0.02
active: [16] -0.516
